Source: PubChem
VP16 counter: VP16 counterscreen qHTS for inhibitors of ROR gamma transcriptional activity; Potency, µM (highest dose often 53.6 µM), inactives show top-dose activity, negative = inhibition, most hits filed as inhibitors; Drosophila S2 Gal4-VP16 UAS-luciferase, luminescence, 20 h; 310,000 tested, 3.5% active;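 note: Gal4-VP16 expression switched on by copper sulfate through the metallothionein promoter; potency is the fitted concentration of half-maximal effect; nearly all actives have a fitted effect of over 50% in size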
B2AR arrestin: qHTS assay of beta-arrestin-biased ligands of beta2-adrenergic receptor. Beta-2 adrenergic receptor (Homo sapiens), P07550. beta-arrestin recruitment to beta2AR, cell-based reporter. Potency, µM (top dose mostly 46.1 µM), for inactives: top-dose activation, hits mostly activators. 330,000 tested, 0.02% active. AID 492947, 2010;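 note: potency is the fitted concentration of half-maximal effect; 0% = DMSO controls and full agonism = EC100 isoproterenol or metaproterenol; nearly all actives have a fitted effect of over 65% in size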
TSHR antag: Antagonists of the Thyroid Stimulating Hormone Receptor: HTS campaign | Thyrotropin receptor (Homo sapiens), P16473 | TSHR-expressing cells, TSH-stimulated cAMP HTRF, 2 h; hits give low values | activity change, negative = inhibition, % at 11.5 µM | 330,000 tested, 0.2% active | AID 504810, 2011;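 active = activity change below a set negative limit, meaning inhibition stronger than a set level, cut at about -70% in these data; inconclusive = activity change between two set negative limits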
Target sequence (P16473 whole entry, looked up): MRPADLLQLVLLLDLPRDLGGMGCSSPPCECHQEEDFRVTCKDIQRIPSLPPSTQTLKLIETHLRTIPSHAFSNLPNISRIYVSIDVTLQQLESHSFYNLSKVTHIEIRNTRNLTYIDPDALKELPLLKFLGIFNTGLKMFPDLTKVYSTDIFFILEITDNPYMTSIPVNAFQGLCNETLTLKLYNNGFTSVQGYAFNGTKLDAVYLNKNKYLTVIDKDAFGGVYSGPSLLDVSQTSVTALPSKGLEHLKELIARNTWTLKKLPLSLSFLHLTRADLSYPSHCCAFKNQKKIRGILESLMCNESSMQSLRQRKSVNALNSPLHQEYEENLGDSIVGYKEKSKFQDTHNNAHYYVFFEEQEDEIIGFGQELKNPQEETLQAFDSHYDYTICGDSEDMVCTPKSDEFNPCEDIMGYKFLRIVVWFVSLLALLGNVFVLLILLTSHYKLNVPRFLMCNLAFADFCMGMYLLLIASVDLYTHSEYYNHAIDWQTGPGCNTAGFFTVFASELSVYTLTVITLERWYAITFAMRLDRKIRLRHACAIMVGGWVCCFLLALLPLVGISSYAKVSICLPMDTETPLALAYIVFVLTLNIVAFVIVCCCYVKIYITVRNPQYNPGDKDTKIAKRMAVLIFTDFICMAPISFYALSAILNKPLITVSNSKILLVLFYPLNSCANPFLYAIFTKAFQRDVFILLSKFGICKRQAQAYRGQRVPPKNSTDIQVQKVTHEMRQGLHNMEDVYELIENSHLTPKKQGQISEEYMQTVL
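Inhibition of cAMP made by TSHR-expressing cells under TSH stimulation (4nM final, EC80; 2 h, 37 deg C) is quantified with a one-step lysis HTRF kit, anti-cAMP cryptate versus cAMP-d2.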
RORgamma inh: qHTS for inhibitors of ROR gamma transcriptional activity | Nuclear receptor ROR-gamma (Mus musculus), P51450 | Drosophila S2 Gal4-RORgamma UAS-luciferase reporter, 20 h | Potency, µM (top dose mostly 53.6 µM), inactives show at the top dose activity change, negative = inhibition, most hits filed as inhibitors | 310,000 tested, 5.4% active; note: potency is the fitted concentration of half-maximal effect; nearly all actives have a fitted effect of over 60% in size
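Luminescence from a UAS-regulated Photinus luciferase reporter in stably transfected Drosophila Schneider cells is measured; decreased signal marks ROR gamma inhibition. Fusion expression is induced by 700 uM copper sulfate for 20 hr.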
ELG1 DNA repair: qHTS screen for small molecules that inhibit ELG1-dependent DNA repair in human embryonic kidney (HEK293T) cells expressing luciferase-tagged ELG1. HEK293T ELG1-luciferase reporter, luminescence, 16 h; DNA damage induced by 5-fluorouridine. Potency, µM (top dose mostly 46.1 µM), inactives show at the highest dose activity change, negative = inhibition, most hits filed as inhibitors. 330,000 tested, 2.3% active; note: potency is the fitted concentration of half-maximal effect; nearly all actives have a fitted effect of over 55% in size
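DMSO vehicle served as the neutral condition. Each well held 2,000 cells given 5-fluorouridine plus compound; after 16 hr at 37 °C/5% CO2, ONE-Glo was added and luciferase measured 30 min later.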
* hit, by the source's call; u = inconclusive; x = no result shown; [ ] = another dose, or the depositor's remark. This is a sample that favours compounds with a hit; in the whole collection about 7.5% have one here. Unless noted, calls come from the whole dose curve; as a rule, active = well fitted curve in the direction sought with a large enough effect; inconclusive = small, poorly fitted or top-dose-only effect, or another doubt; inactive = no such curve, though single readings can be large; an effect the other way counts as inactive or inconclusive. Unless noted, % is set by controls: 0 for no effect and ±100 for the full control effect.

SMILES	VP16 counter	B2AR arrestin	TSHR antag	RORgamma inh	ELG1 DNA repair
Cn1nc(C(F)(F)F)c(C#N)c1N1CCN(c2ccccc2)CC1	u	-0.2%	-14.6	23.8%	9.2µM*
CCC(=O)N1CCC2(CC1)Oc1ccc(Cl)cc1C(=O)C21CC(c2ccc(Cl)cc2)=NO1 (stereo unspecified)	0.5%	-0.4%	-3.8	21.7%	10.3µM*
CCOc1ccc(-c2n[nH]c(=S)n2Cc2ccccc2)cc1	5.62µM*	-0.2%	-3.0	6.31µM*	4.8%
CCOc1ccc(S(=O)(=O)N2CCN(C(=O)c3oc4ccc(OC)cc4c3C)CC2)cc1	x	-3.4%	-3.0	x	20.6µM*
O=C(N/N=C/c1cccs1)c1ccc2ncccc2c1	u	-0.3%	-13.4	11.2µM*	u
Cc1ccccc1NS(=O)(=O)c1ccc(C(=O)NN2CCCCC2)cc1	-15.7%	0.4%	-34.1	13.5%	-18.9%
O=c1c(-c2ccc(F)cc2)nc2cnc(Nc3ccccc3)nc2n1C[C@H]1CCCO1	-7.8%	x	x	-16.5%	x
Cc1cccc(N2CCN(C(=O)c3ccc(Cl)c(S(=O)(=O)NCc4ccco4)c3)CC2)c1C	7.2%	0.1%	9.4	u	18.4µM*
CN1CCc2c(sc(NC(=O)C3CCN(S(=O)(=O)c4cccs4)CC3)c2C(N)=O)C1	x	-0.2%	9.4	x	23.4%
CCOC(=O)c1c(NC(=S)Nc2cc([N+](=O)[O-])ccc2OC)sc2c1CCCCC2	3.98µM*	0.0%	10.3	5.62µM*	5.5%
Cc1cc(C)cc(-n2ccn(CC(=O)NCCc3ccccc3)c(=O)c2=O)c1	-7.2%	-0.3%	-15.6	-7.3%	17.0%
Cc1cccc(NC(=O)CSc2nc(C3CC3)nc3ccccc23)c1	4.5%	0.4%	-2.8	-29.9%	u
CC1CCCC(NC(=S)NC(=O)c2ccccc2Br)C1C (stereo unspecified)	5.01µM*	-0.4%	-33.4	2.51µM*	u
CCn1c(SCC(=O)Nc2nc(-c3ccc(C)cc3)cs2)nnc1-c1ccccc1O	15.0%[0.365 µM]	-0.7%	-33.0	u	16.4µM*
CCn1c(-c2ccc(Cl)cc2)n[nH]c1=S	12.6µM*	0.9%	-1.5	10µM*	-7.5%
CN(CC(=O)Nc1sc2c(c1C#N)CCCCC2)Cc1nc2ccccc2c(=O)[nH]1	-3.6%	0.1%	-0.5	12.6µM*	23.1µM*
O=C(OCc1ccccc1)/C(=C/c1cccc(Br)c1)NC(=O)c1ccco1	x	0.2%	-8.4	x	u
Cc1cccc(C)c1N(CC(=O)NCc1ccco1)C(=O)CNS(=O)(=O)c1ccc(F)cc1	12.4%	0.5%	x	u	u
CN(O)/C=C1\C(=O)Nc2ccccc21	-0.8%	-0.7%	-2.4	9.7%	-0.1%
CCCn1nnc(NC(=O)/C=C/c2ccc(C(C)C)cc2)n1	u	-0.6%	-21.8	u	11.9%
O=C(c1cc(-c2ccccc2Cl)nc2ccccc12)N1CCN(c2ccccn2)CC1	x	-0.1%	-3.2	x	23.1µM*
S=C(S)OC1CC2CC1C1CCCC21 (stereo unspecified)	x	x	-12.2	x	x
COCc1nnc(NC(=O)c2ccc(S(=O)(=O)N(C)Cc3ccccc3)cc2)o1	2.24µM*	-0.5%	-7.5	0.794µM*	u
Cc1ccc(NC(=S)NCc2ccccc2)cc1S(=O)(=O)N1CCCCC1	u	0.1%	22.5	29.3%	u
CCOC(=O)C1=C(C)Nc2ccccc2N=C1NC(=O)c1oc2ccccc2c1COC	x	0.1%	1.2	x	11.2µM*
SMILES	VP16 counter	B2AR arrestin	TSHR antag	RORgamma inh	ELG1 DNA repair
CCCCN(C)CCCNC(=O)C1CCC(CNS(=O)(=O)c2c(C)cc(C)cc2C)CC1 (stereo unspecified)	-5.0%	0.1%	2.8	6.9%	11.1%
CN(C(=S)NC(=O)c1ccc(Cl)cc1)C1CCCCC1	0.794µM*	0.4%	-9.6	0.316µM*	u
Nc1nc(-c2ccc(C(=O)O)cc2)cs1	7.5%	-0.3%	4.6	2.7%	9.2%
O=C(NC(=S)Nc1ccccn1)c1ccc(-c2ccccc2)cc1	3.98µM*	0.8%	-16.3	3.16µM*	u
Cc1ccc(NC(=O)COc2ccccc2[N+](=O)[O-])nc1	u	0.0%	2.8	6.31µM*	u
O=C(NC(=S)Nc1ccccc1Br)C1CCC1	5.01µM*	1.0%	-10.8	3.16µM*	-4.6%
Cc1ccc(NC(=S)NC2CCCCC2)cc1S(=O)(=O)N(C)C	u	0.3%	8.8	12.6µM*	u
O=C(CCc1ccccc1)NC(NC(=S)Nc1ccc(Br)cc1)C(Cl)(Cl)Cl (stereo unspecified)	4.47µM*	0.0%	1.2	u	u
COc1ccc(CCNC(=O)C2CC(=O)N(C3CCCCC3)C2)cc1OC (stereo unspecified)	-8.0%	0.4%	1.7	5.4%	12.8%
S=C(NCC1CCCO1)Nc1ccc(Cl)cc1Cl (stereo unspecified)	u	-0.4%	1.6	15.8µM*	u
Cc1cc(C(F)(F)F)nn1Cc1n[nH]c(=S)n1-c1cccc(Cl)c1	u	-0.2%	0.4	11.2µM*	14.0%
Cn1nnc(NC(=S)NC(=O)c2cccs2)n1	12.6µM*	0.1%	8.1	8.91µM*	19.0%
CCCCC/C=C\C[C@@H](O)/C=C/C=C\CCC(=O)O	-2.1%	x	x	4.3%	x
CCCn1c(-c2ccc(F)cc2)nc2c(NCC(C)(C)CN(C)C)nc(C)nc21	-2.7%	x	x	-22.0%	x
Cc1cc(C)n(-c2nc3ccccc3c(=O)n2OCC(=O)OCc2ccccc2)n1	2.51µM*	-0.5%	9.3	0.562µM*	u
Cc1cccc(Nc2nc(-c3ccc(O)cc3O)cs2)n1	u	-0.3%	39.0	3.98µM*	u
O=C(N/N=C/c1ccc(OC(=O)c2ccccc2)cc1)c1ccc(CN2CCOCC2)cc1	-3.5%	0.4%	10.1	39.4%	13.7%
O=C(COc1ccccc1)Nc1nnc(-c2ccc(Cl)s2)o1	20µM*	-3.6%	-12.1	12.6µM*	-0.9%
CC(C)C(=O)NC(=S)Nc1ccccc1C(F)(F)F	u	0.0%	-23.3	5.01µM*	0.6%
CC(C)CCCC(C)C1CCC2C3CC=C4CC(O)CCC4(C)C3CCC12C (stereo unspecified)	0.9%	x	x	8.5%	x
O=C1c2ccccc2C(=O)c2c1ncn2-c1ccccc1	u	-0.4%	1.4	11.2µM*	-22.2%
NC(=O)C1CCCN1C(=O)C(Cc1cnc[nH]1)NC(=O)C1CCC(=O)N1 (stereo unspecified)	7.3%	x	x	-2.1%	x
S=C(NCc1ccccc1)Nc1ccc2ccccc2c1	11.2µM*	13.2%	2.9	3.98µM*	u
CCOC(=O)O[C@]1(C(=O)COC(=O)CC)CC[C@@H]2[C@@H]3CCC4=CC(=O)C=C[C@@]4(C)[C@H]3[C@H](O)C[C@]21C	-10.9%[17 µM]	x	x	-18.8%[2.98 µM]	x
CCCOc1ccc(Cc2c(Cl)nc(SC)nc2N(C)C)cc1	5.01µM*	-0.3%	-35.5	u	-22.0%
